This is an account of results in PubChem BioAssay (NCATS).

Records with an inconclusive call do not appear. Active and inactive are the calls of the source. Calls follow the shape of the dose curve; as a rule, active = well fitted curve in the direction sought with a large enough effect; inconclusive = small, poorly fitted or top-dose-only effect, or another doubt; inactive = no such curve, though single readings can be large or run the other way.
% is scaled to controls: 0 for no effect and ±100 for the full control effect.

The assay deals with Calcium and integrin-binding protein 1 (Homo sapiens) (UniProt Q99828). Kind of assay: Validation qHTS for Identification of Calcium Integrin Binding protein 1 (CIB1) Competitor (AID 1508618). The following applies: CIB1-GST / FITC-alphaIIb peptide fluorescence polarization; series mostly up to 114 µM; activity change, negative = inhibition: at the top concentration. From the text: Assay Provider: Ulhas P. Naik, PhD
Calcium and integrin-binding protein 1 (Homo sapiens), sequence (Q99828 whole entry, looked up): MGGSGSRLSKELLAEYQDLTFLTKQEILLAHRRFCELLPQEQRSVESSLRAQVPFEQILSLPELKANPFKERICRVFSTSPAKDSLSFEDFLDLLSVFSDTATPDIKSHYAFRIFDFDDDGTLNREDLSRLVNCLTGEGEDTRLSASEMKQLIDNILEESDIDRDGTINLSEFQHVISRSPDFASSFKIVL
Sidney Kimmel Medical College
Thomas Jefferson University, Philadelphia, PA
Primary function of platelets is to maintain hemostasis. At the site of vascular injury, platelets adhere to adhesive proteins such as collagen and von Willebrand factor. Adherent platelets are activated and generate soluble platelet agonists such as thrombin, ADP and thromboxane A2. Following exposure of circulating platelets to these agonists, results in platelet shape change, granule secretion and activation of platelet integrin alphaIIb-beta3. Ligand binding to activated integrin alphaIIb-beta3 triggers outside-in signaling, leading to platelet aggregation, stabilization of platelet plug, and clot retraction. Upon atherosclerotic plaque rupture also causes platelet plug formation, which underlies a number of cardiovascular diseases such as myocardial infraction and stroke. A number of anti-platelet drugs such as aspirin, clopidogrel, prasugrel, vorapaxar, and eptifibatide are currently available to prevent the thrombotic complications. However, these anti-platelet agents have several limitations including inherent variability in individual responses, developing resistance, and serious bleeding side effects. For these reasons they are not suitable for long-term protection. Based on the experiences with current anti-platelet drugs, it appears that the most useful therapeutic approach is to intersect the secondary responses such as integrin outside-in signaling or recruitment of platelets by TxA2 and secreted ADP. Compounds, which can largely preserve the primary hemostatic function of platelets but inhibit secondary response will be most desired therapeutic agents for treatment of cardiovascular disease.
CIB1 is a calcium integrin binding protein, which specifically interact with the alphaIIb subunit of integrin alphaIIb-beta3. Binding of CIB1 to alphaIIb regulates the outside-in signaling in platelets, which is needed for thrombus stabilization and thrombus growth. […] Therefore, we propose that discovery of a small molecule that can prevent the association of CIB1 and alphaIIb-beta3 will be a potential anti-platelet agent that can block the thrombus formation without undue effect on hemostasis.
To develop fluorescence polarization (FP) assay using fluorescently labeled alphaIIb peptide and CIB1 protein. Using FP assay characterize the binding affinity, competitive inhibition, and acceptable Z factor (0.5 to1) in order to perform the HTS to identify small molecule compound that can prevent CIB1 binding to platelet integrin alphaIIbbeta3. This assay is screened against the NCATS LOPAC library to validate the amenability of the assay to qHTS.
[1] Naik MU, Nigam A, Manrai P, et al. CIB1 deficiency results in impaired thrombosis: the potential role of CIB1 in outside-in signaling through integrin alpha IIb beta 3. J Thromb Haemost. 2009;7(11):1906-1914. doi:10.1111/j.1538-7836.2009.03581.
SEQUENCE No. (1, 2, 3, etc.); […] (e.g., Cells, Incubation, Reagent, etc.); VALUE and DESCRIPTION.
1; Reagent; 3 uL; Protein or buffer (4/3x)
2; Compound; 46 nL; Control inhibitor / compound library
3; Time; 15 min; Room temperature incubation
4; Reagent; 1 uL; Fluorescent labeled peptide (4x)
5; Time; 1000 rpm; Centrifuge
6; Time; 15 min; Room temperature incubation
7; Detection; Ex 480/ Em 540; ViewLux Fluorescence Read
NOTES (numbers refer to sequence above)
1; Protein Mixture: C1B1-GST (final concentrations of 1 uM). Buffer composition: 5 mM HEPES pH 7.4, 125 mM NaCl, 5 mM CaCl2, 0.01% Tween20.
2; Control Inhibitor: unlabeled peptide (final concentration range 17.4 nM to 572 uM). Compound Library final concentration range 18.3 nM to 114 uM.
3; Room temperature incubation.
4; Fluorescent Labeled Peptide: FITC-aIIb (final concentration of 100 nM). Sequence of alphaIIb peptide: Acetyl-[…]-FITC (purity is 95.83%).
6; Room temperature incubation.
[…]
For the compound `C=C1C[C@@]23CC[C@H]4[C@@](C)(CCC[C@@]4(C)C(=O)OC4OC(CO)C(O)C(O)C4O)[C@@H]2CC[C@]1(OC1OC(CO)C(O)C(O)C1OC1OC(CO)C(O)C(O)C1O)C3` (stereo not given in full), the “activity change, negative = inhibition” value was 2.96% (inactive). Consider `Nc1ncnc2c1ncn2C1CCCO1` (stereo not given), for which the “activity change, negative = inhibition” value is 6.29% (inactive). For `N[C@@H](CCCC(=O)O)C(=O)O`, the “activity change, negative = inhibition” value was 0.825% (inactive). The figure for `N=S(=O)(O)Cc1noc2ccccc12` is 6.45% (inactive). The figure for `CC(=O)O[C@H]1CC2(C)[C@@H](C[C@@H](O)[C@H]3[C@@]4(C)CC[C@@H](O)[C@@H](C)[C@@H]4CC[C@@]32C)C1=C(CCC=C(C)C)C(=O)O` (stereo not given in full) is 6.08% (inactive); for `CC(=O)O[C@H]1Cc2ccccc2N(C(N)=O)c2ccccc21` it is 2.4% (inactive); for `c1ccc(C2CN3CCSC3=N2)cc1` (stereo not given) it is 2.88% (inactive). As for `CC(/C=C/c1cccc(Oc2ccc(F)cc2)c1)N(O)C(N)=O` (stereo not given), the “activity change, negative = inhibition” value is -7.56% (inactive).

Turning to `NC(Cc1cccc(-c2ccccc2CP(=O)(O)O)c1)C(=O)O` (stereo not given), the “activity change, negative = inhibition” value is 6.62% (inactive). Regarding `CCCn1c(=O)c2[nH]c(-c3ccc(S(=O)(=O)O)cc3)nc2n(CCC)c1=O`, the “activity change, negative = inhibition” value was 2.03% (inactive). Next, `Cc1ccc([N+](=O)[O-])cc1S(=O)(=O)N(C)C`: 2.38% (inactive); `CC(=O)NCCc1c[nH]c2ccc(O)cc12`: 7.84% (inactive); `N#CC(C#N)=C(N)/C(C#N)=C/c1ccc(O)cc1`: 6.8% (inactive). On to `Brc1c(Br)c(Br)c2[nH]cnc2c1Br`, for which the “activity change, negative = inhibition” value is 4.68% (inactive). Next, `C[C@](Cc1ccc(O)c(O)c1)(NN)C(=O)O`: 9.64% (inactive). For `O=c1onc2n1-c1cc(Br)ccc1OC2`, the “activity change, negative = inhibition” value is 3.6% (inactive). Next, `Nc1ccc(CCNc2ncnc3c2ncn3C2OC(CO)C(O)C2O)cc1` (stereo not given): 10.3% (inactive). The figure for `O=c1[nH]c2ccccc2c2ccccc12` is 8.51% (inactive). Next, `COc1ccc(CCn2nnnc2C2(c3ccc(C)cc3)CC2)cc1`: 1.35% (inactive). Turning to `N=C(N)c1ccccc1`, the “activity change, negative = inhibition” value is 5.92% (inactive). Turning to `COc1cc(C(O)CO)ccc1O` (stereo not given), the “activity change, negative = inhibition” value was 0.713% (inactive). Take `Nc1ncnc2c1nc(Br)n2C1OC2COP(=O)(O)O[C@@H]2C1O` (stereo not given in full): the “activity change, negative = inhibition” value was 4.2% (inactive). The figure for `Oc1cc(O)c2c(c1)O[C@H](c1ccc(O)c(O)c1)[C@@H](O)C2` is 1.54% (inactive); for `C[C@]12C=CC(=O)C=C1CC[C@@H]1C2=CC[C@]2(C)[C@@H](C(=O)CN3CCN(c4cc(N5CCCC5)nc(N5CCCC5)n4)CC3)CC[C@@H]12` it is 3.9% (inactive); for `CC1C(=O)N(C)C(=O)c2nc[nH]c21` (stereo not given) it is 6.74% (inactive).

In the case of `NC1C=CC=C(C(=O)O)C1` (stereo not given), the “activity change, negative = inhibition” value is 2.59% (inactive).

For `Nc1ncnc2c1nc(Sc1ccc(Cl)cc1)n2[C@H]1OC2COP(=O)(O)O[C@@H]2C1O` (stereo not given in full), the “activity change, negative = inhibition” value is 4.22% (inactive).

With `CC(=O)C(C)=O`, the “activity change, negative = inhibition” value was 10.3% (inactive).

`C[C@H]1CC2C3CCC4=CC(=O)C=C[C@]4(C)[C@@]3(Cl)[C@@H](O)C[C@]2(C)[C@@]1(O)C(=O)CO` (stereo not given in full): the “activity change, negative = inhibition” value was 10.4% (inactive). On to `C=CCNc1ncnc2ccc(Br)cc12`, for which the “activity change, negative = inhibition” value was 12.6% (inactive). `CCCCCCCCCC(=O)NC(CN1CCOCC1)[C@H](O)c1ccccc1` (stereo not given in full): the “activity change, negative = inhibition” value is -4.48% (inactive). Take `Cc1nc2n(c(=O)c1CCN1CCC(c3noc4cc(F)ccc34)CC1)CCCC2O` (stereo not given): the “activity change, negative = inhibition” value was -6.14% (inactive). `CN1Cc2sccc2C(c2ccc(O)c(O)c2)C1` (stereo not given): the “activity change, negative = inhibition” value was 5.75% (inactive). Turning to `OC[C@H]1O[C@H](n2cnc3c(N[C@H]4CCC[C@@H]4O)ncnc32)[C@H](O)[C@@H]1O`, the “activity change, negative = inhibition” value is 5.44% (inactive). Next, `CSc1nc(N)c2ncn([C@@H]3O[C@H](COP(=O)(O)OP(=O)(O)O)C(O)[C@H]3O)c2n1` (stereo not given in full): 5.98% (inactive); `Cc1cccc(C2CN(C)CCc3c2cc(O)c(O)c3Cl)c1` (stereo not given): 6.4% (inactive); `CCCCS(=N)(=O)CC[C@H](N)C(=O)O` (stereo not given in full): 1.35% (inactive). `CCCCCC(O)CCCC(=O)O` (stereo not given): the “activity change, negative = inhibition” value is 8.28% (inactive). With `NC(=O)CNCCC(c1ccccc1)c1ccccc1`, the “activity change, negative = inhibition” value was 3.49% (inactive). Regarding `C[C@@H](NCCc1ccc(O)cc1)[C@@H](O)c1ccc(O)cc1`, the “activity change, negative = inhibition” value is -2.81% (inactive).
